{"source": "PubChem BioAssay AID463173", "about": "(ICCB-Longwood Screening Facility, Harvard Medical School, 2010)", "note": "Among all 52,000 compounds or so, about 1,700 (3.3%) were called active. Rule as the data show it: active = survival mostly below about 52% (no sharp cut-off); inactive = mostly above about 56%. The full list was thinned out, with actives kept by preference.", "data": [{"tested_on": "Wild type", "experiment": "S. aureus survival, RN4220 and DeltatarO strains – OD600, teichoic acid synthesis inhibitors, primary screen (AID 463173)", "settings": "S. aureus RN4220 wild type/DeltatarO growth, OD600, 18 h, stronger effect = lower value, screened at 18.75 µg/mL (by protocol)", "values": [{"compound": "CCc1ccc(S(=O)(=O)c2nnn3c2nc(N(CC)Cc2ccccc2)c2cc(Cl)ccc23)cc1", "survival": "92% (inactive)"}, {"compound": "Cc1cccc(OCCCn2c(CCNC(=O)C(C)(C)C)nc3ccccc32)c1", "survival": "84% (inactive)"}, {"compound": "Cc1ccc2nc(-c3ccc(C)s3)c(Nc3ccc4c(c3)OCCO4)n2c1", "survival": "83% (inactive)"}, {"compound": "COc1ccc(C)cc1NCc1nnc2n1CCCCC2", "survival": "-3% (active)"}, {"compound": "CCc1ccc(C(=O)NC2=NC(c3ccccc3F)CC(=O)N2)cc1", "note": "(stereo unspecified)", "survival": "166% (inactive)"}, {"compound": "CC1CCN(C(=O)Cn2c(=O)oc3cc(S(=O)(=O)N4CCCCC4)ccc32)CC1", "survival": "83% (inactive)"}, {"compound": "Cc1ccc(Cn2c(CN3CCC(C(=O)O)CC3)cc3ccccc32)cc1", "survival": "82% (inactive)"}, {"compound": "Cc1ccc(NC(=O)c2cc(-c3ccc4c(c3)OCO4)on2)cc1", "survival": "105% (inactive)"}, {"compound": "CCOc1ccccc1NC(=O)CSC1=Nc2ccccc2C2=NC(CC(=O)NC3CCCCC3)C(=O)N12", "note": "(stereo unspecified)", "survival": "81% (inactive)"}, {"compound": "Cc1cc(Nc2cc(Cl)ccc2C)n2nc(-c3ccccc3)nc2n1", "survival": "93% (inactive)"}, {"compound": "Cc1ccc(C)c(NC(=O)Cn2c(=O)n(CCCS(=O)(=O)C3CCCCC3)c(=O)c3ccccc32)c1", "survival": "119% (inactive)"}, {"compound": "COCc1nc2ccccc2n1CCOc1cccc(C)c1", "survival": "53% (inactive)"}, {"compound": "Cc1ccccc1C(=O)N(Cc1nc(-c2ccc(Cl)cc2)no1)C(C)C", "survival": "86% (inactive)"}, {"compound": "CCOc1ccc(CN2CCN(C(=O)c3ccco3)CC2)cc1", "survival": "103% (inactive)"}, {"compound": "CCc1ccccc1NC(=O)c1cc(S(=O)(=O)N2CCCC2)cn1C", "survival": "84% (inactive)"}, {"compound": "CCC(Sc1nc(N)cc(=O)[nH]1)C(=O)NC(C)c1ccccc1", "note": "(stereo unspecified)", "survival": "103% (inactive)"}, {"compound": "Cc1cc(-c2nc3ncccc3o2)ccc1NC(=O)COc1ccc(C(C)(C)C)cc1", "survival": "26% (active)"}, {"compound": "CCCSCCCNC(=O)c1ccc2c(c1)sc1nc(-c3ccc(OCC)cc3)cn12", "survival": "85% (inactive)"}, {"compound": "COc1ccc(C(=O)/C=C/c2cn(CC(O)CN3CCc4ccccc43)c3ccccc23)cc1OC", "note": "(stereo unspecified)", "survival": "87% (inactive)"}, {"compound": "O=C(CSc1ccc2nnc(CCNS(=O)(=O)c3ccccc3)n2n1)Nc1ccccc1C(F)(F)F", "survival": "107% (inactive)"}, {"compound": "CCOC(=O)c1cc2oc(C)cc2n1CC(=O)NC1CC1", "survival": "94% (inactive)"}, {"compound": "O=C(CSc1n[nH]c(-c2ccccc2Cl)n1)NCCc1ccccc1", "survival": "72% (inactive)"}, {"compound": "O=C(Nc1ccc(C(=O)N2CCN(c3ccccc3)CC2)cc1)c1nsc2ccccc12", "survival": "-3% (active)"}, {"compound": "Nc1n[nH]c(N)c1N=Nc1ccc(Cl)cc1", "survival": "107% (inactive)"}, {"compound": "CCCSc1nc2sc3c(c2c(=O)n1-c1ccc(C)cc1)CCCC3", "survival": "5% (active)"}, {"compound": "Cc1cc(C)c2nc(N(Cc3cccnc3)C(=O)CCS(=O)(=O)c3ccccc3)sc2c1", "survival": "59% (inactive)"}, {"compound": "CCCCNC(=O)CSc1nc2ccccc2nc1Cc1ccc(C)cc1", "survival": "72% (inactive)"}, {"compound": "Cc1ccc2ncc(S(=O)(=O)c3ccccc3)c(N3CCCCC3C)c2c1", "note": "(stereo unspecified)", "survival": "0% (active)"}, {"compound": "Cc1cccc(C(=O)n2nc(-c3cccnc3)nc2NCc2ccccc2)c1", "survival": "106% (inactive)"}, {"compound": "Cc1ccc(Sc2c(C)nn(C(=O)COc3ccc(F)cc3)c2C)cc1", "survival": "85% (inactive)"}, {"compound": "CCNc1nc(NCC)nc(N(n2cnnc2)S(=O)(=O)c2ccc(C)cc2)n1", "survival": "45% (inactive)"}, {"compound": "CCOC(=O)c1c(C)[nH]c(C)c1S(=O)(=O)N(C)CC(=O)Nc1cccc(C(F)(F)F)c1", "survival": "69% (inactive)"}, {"compound": "COc1cc(NS(=O)(=O)c2cnc(N)nc2)cc(OC)c1", "survival": "64% (inactive)"}, {"compound": "COc1cccc(NC(=O)CCc2nnc3n(Cc4ccccc4Cl)c(=O)c4ccccc4n23)c1", "survival": "84% (inactive)"}, {"compound": "C=CCc1ccccc1OCCn1c(C2CC(=O)N(Cc3ccc(F)cc3)C2)nc2ccccc21", "note": "(stereo unspecified)", "survival": "-16% (active)"}, {"compound": "CC(C)(C)OC(=O)N1CCC(c2c(C(=O)NCCN3CCOCC3)cnn2-c2ccc(F)cc2F)CC1", "survival": "-3% (active)"}, {"compound": "Cc1ccc(OCC(=O)Nc2ccc3nc(SCC(=O)N4CCCC4)sc3c2)cc1", "survival": "91% (inactive)"}, {"compound": "CCc1ccc(NC(=O)CC2C(=O)N(c3ccc(Cl)cc3)C(=O)N2Cc2cccs2)cc1", "note": "(stereo unspecified)", "survival": "47% (inactive)"}, {"compound": "CC(C)(C)OC(=O)N1CCC(c2c(C(=O)NCc3ccccn3)cnn2-c2ccccc2)CC1", "survival": "73% (inactive)"}, {"compound": "COc1ccc(NS(=O)(=O)c2ccc3[nH]c4c(c3c2)CCCCCC4)cc1", "survival": "-4% (active)"}, {"compound": "CCc1ccc(NC(=O)N2c3ccccc3Sc3ccccc32)cc1", "survival": "1% (active)"}, {"compound": "O=C(NCc1ccccc1)N(Cc1cccnc1)Cc1cc2cc3c(cc2[nH]c1=O)OCCO3", "survival": "102% (inactive)"}, {"compound": "COc1cc2ncc(C(=O)c3ccc(C)cc3)c(N3CCCCC3)c2cc1OC", "survival": "2% (active)"}, {"compound": "O=c1nc2c(-c3ccc(F)cc3Cl)n[nH]n2c2ccccc12", "survival": "72% (inactive)"}, {"compound": "O=C(Nn1c(Cc2ccccc2)nc2ccccc2c1=O)c1ccco1", "survival": "107% (inactive)"}, {"compound": "COc1cc(NC(=O)c2ccc(C)cc2)ccc1NC(=O)c1cc2ccccc2o1", "survival": "75% (inactive)"}, {"compound": "Cc1nc2nc(SCC(=O)NCCc3ccccc3)nn2c(C)c1Cc1c(F)cccc1Cl", "survival": "65% (inactive)"}, {"compound": "CC(C)COc1ccc(C(=O)N2CCC(c3nc4ccccc4s3)CC2)cc1", "survival": "42% (inactive)"}, {"compound": "CCC(C)NC(=O)c1cc2n(n1)CCCN(Cc1ccc(C)cc1)C2=O", "note": "(stereo unspecified)", "survival": "88% (inactive)"}, {"compound": "Cc1cccc(NC(=O)C(Cc2ccccc2)n2cccc2)c1C", "note": "(stereo unspecified)", "survival": "84% (inactive)"}, {"compound": "COc1ccc(CCNc2nc(-c3ccc(C)cc3)cc(C(F)F)n2)cc1OC", "survival": "100% (inactive)"}, {"compound": "Cc1ccc(-c2onc(C)c2C)cc1S(=O)(=O)Nc1ccc(Cl)cn1", "survival": "89% (inactive)"}, {"compound": "CCC(=O)n1c2c(c3ccccc31)Nc1ccccc1N2", "survival": "105% (inactive)"}, {"compound": "COc1ccc(CNC(=O)C(=O)NCC(c2ccc3c(c2)OCO3)N2CCOCC2)cc1", "note": "(stereo unspecified)", "survival": "80% (inactive)"}, {"compound": "Cc1ccccc1OCC(=O)Nc1ccc(-c2nc3ncccc3o2)cc1", "survival": "69% (inactive)"}, {"compound": "CCCCNc1nc2ccccc2c2nc(-c3ccccc3)nn12", "survival": "-1% (active)"}, {"compound": "CCOc1ccc(C(CC(=O)Nc2cc(C)c(Cl)cc2OC)N2Cc3ccccc3C2=O)cc1OC", "note": "(stereo unspecified)", "survival": "65% (inactive)"}, {"compound": "CC(=O)Nc1cccc(NC(=O)c2c(-c3ccccc3)c(-c3ccccc3)nn(C)c2=O)c1", "survival": "85% (inactive)"}, {"compound": "OCCNc1nc2ccccc2n1CCOc1ccccc1", "survival": "115% (inactive)"}, {"compound": "Cc1ccccc1-c1nc(CN2CCCC(C(=O)NCc3ccc(Cl)cc3)C2)c(C)o1", "note": "(stereo unspecified)", "survival": "68% (inactive)"}, {"compound": "CCCCN1C(C(=O)c2ccccc2)=C(OC(=O)CC)c2ccccc2S1(=O)=O", "survival": "0% (active)"}]}]}
